Measured values from PubChem BioAssay AID463195 (Sanford-Burnham Center for Chemical Genomics, 2010).
About 4,600 (1.4%) of roughly 330,000 compounds were called active. The sample as a whole holds a higher share of actives than the screen did. Unmarked numbers belong to inactive results.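 Rule for the calls: active = inhibition of 40% or more at the single tested concentration; inactive = the rest.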

Experiment: growth inhibitors of isogenic TIM10 control yeast, primary screen, counter-screen for tim10-1 yeast inhibitor project, luminescence, uHTS (AID 463195);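 note: wild-type TIM10 isogenic control strain grown at permissive 25 °C; 0% = DMSO yeast wells and 100% = minimal medium wells without yeast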
Conditions: S. cerevisiae TIM10 strain growth, BacTiter-Glo luminescence, 24 h; at 10 µM; hits give high values

| Structure (SMILES) | inhibition |
| --- | --- |
| CCCCCNC(=O)c1cccnc1SCC(=O)Nc1ccccc1OC | 1.04% |
| Cc1noc(C)c1S(=O)(=O)Nc1cc(C(F)(F)F)ccc1N1CCOCC1 | 14.8% |
| CN(C(=O)CSc1nnc(N)s1)c1c(N)n(Cc2ccccc2)c(=O)[nH]c1=O | 10.2% |
| Fc1ccc(/C=N/n2c(COc3ccccc3)n[nH]c2=S)cc1 | 40.9% (active) |
| CC(=O)c1cccc(NC(=S)N2CCN(S(C)(=O)=O)CC2)c1 | 13% |
| O=C(c1ccc(-n2cnnn2)cc1)N1CCN(C(c2ccccc2)c2ccccc2)CC1 | 2.74% |
| C/C=N/NC(=O)CCCC(=O)N/N=C/C | 19.2% |
| O=C(CNS(=O)(=O)c1ccc(Br)s1)N1CCN(C(=O)c2ccco2)CC1 | -4.25% |
| Fc1ccc(Cn2nnnc2C(c2cccs2)N2CCCCCC2)cc1 (centres undefined) | 23.6% |
| COc1ccc(C(=O)NC(C)c2nccs2)cc1OC1CCN(C(C)C)CC1 (centres undefined) | -15% |
| COc1cc(CC(=O)N2CCC(n3nccc3NC(=O)C3CC3)CC2)cc(OC)c1OC | -1.91% |
| COC(=O)CNc1nc(Cl)nc(N2CCC(C)CC2)n1 | -3.85% |
| CCOC(=O)/C(C#N)=C\c1c(C)cc(C)c(COC(C)=O)c1C | 19% |
| CCOC(=O)C1=C(C)NC(=O)N(C(C)=O)C1c1ccc(Cl)cc1 (centres undefined) | 29.2% |
| Cc1ccc(C(C[N+](=O)[O-])c2c(C)cc3ccccn23)cc1 (centres undefined) | 21.6% |
| Cc1ccc2nc(-c3ccc(SCC(=O)Nc4cc(C)on4)nc3)[nH]c2c1 | 42.6% (active) |
| CCN(CC)S(=O)(=O)N1CCC(C(=O)NC(C)CCc2ccccc2)CC1 (centres undefined) | -3.42% |
| C[C@H](NC(=O)c1[nH]cnc1C(=O)Nc1nccs1)c1ccccc1 | 6.5% |
| COc1ccc(C(=O)Nc2sc(C)c(C)c2CN2CCOCC2)cc1 | 29% |
| Cc1cc(C(=O)NNC(=O)CCC2CCCCC2)c(C)o1 | -5.54% |
| O=Cc1c(Nc2ccccc2Cl)nc2ccccn2c1=O | 4.5% |
| O=c1oc(-c2ccccc2NS(=O)(=O)c2ccc(Cl)cc2)nc2ccccc12 | 59.4% (active) |
| Cc1[nH]n(C)c(=O)c1N=Nc1ccc(S(C)(=O)=O)cc1 | 6.98% |
| CC1=C(C(N)=O)C(c2ccc(Br)cc2)n2ncnc2N1 (centres undefined) | -4.88% |

| Structure (SMILES) | inhibition |
| --- | --- |
| COc1ccc(Nc2oc(-c3ccccc3Cl)nc2C#N)cc1 | 13.8% |
| COCCNc1nc(-n2nc(C)cc2C)nc2sc3c(c12)CCCC3 | 26.3% |
| COc1ccc(CN(C(=O)CSc2nnc(-c3ccc(OC)c(OC)c3)o2)c2ccc(F)cc2)cc1 | 40.5% (active) |
| CCN(CC)C(=O)c1sc2nc(-c3ccccc3)ccc2c1N | 18.6% |
| Cn1c2c(c(=O)n(C)c1=O)C(c1cccc([N+](=O)[O-])c1)Nc1ccccc1O2 (centres undefined) | -3.02% |
| COC(=O)c1ccc(COc2cc([N+](=O)[O-])cc3cccnc23)cc1 | -32.2% |
| N/C(=N\OC(=O)c1cc(-c2ccccc2)nc2ccccc12)c1ccncc1 | 61.8% (active) |
| COc1ccc(NC(=O)C/C(C)=N/NC(=O)c2cnccn2)cc1Cl | 3.17% |
| CCN(CC)c1ccc(/C=N/NC(=O)c2cnccn2)c(O)c1 | 44.5% (active) |
| COc1ccc(-c2n[nH]c(C)c2-c2ccccc2OC)c(O)c1 | 25.2% |
| Cc1onc(-c2ccccc2Cl)c1C(=O)OCC(=O)c1ccccc1 | 23.4% |
| Cc1cc(C)c2nc(-c3cccnc3)cc(C(=O)Nc3ccc(S(=O)(=O)Nc4onc(C)c4C)cc3)c2c1 | -10% |
| COc1ccc(C(CNC(=O)COc2ccccc2OC)N2CCCCC2)cc1 (centres undefined) | 0.651% |
| CC(C)CNC(=S)Nc1ccc(F)cc1 | 8.49% |
| c1ccc(-c2nnc3n2NC(c2ccc4c(c2)OCO4)S3)cc1 (centres undefined) | 57.8% (active) |
| O=C(NCc1ccc(F)cc1)C1CCN(C(=O)Nc2ccc(F)cc2)CC1 | -14% |
| COc1ccc(NC(=O)ON=C2c3ccccc3-c3ccccc32)cc1 | 8.51% |
| O=C(NCc1ccccc1Cl)C1CCCO1 (centres undefined) | 12.6% |
| O=C(COc1ccccc1)Nc1nonc1NC(=O)COc1ccccc1 | 7.03% |
| COc1ccc(C(=O)Nc2ccccc2C(=O)N2CCN(c3ccccc3)CC2)cc1 | 14.5% |
| O=C(Nc1ccccc1)c1ccc(NC(=O)c2cccs2)cc1 | -10.3% |
| CC(=NCc1ccco1)c1c(C(F)(F)F)[nH]n(-c2nc3ccccc3s2)c1=O | 50.6% (active) |
| COc1ccc(Cn2c(=O)cc(C)[nH]c2=S)cc1 | 8.93% |
| Cc1csc(=O)n1CC(=O)Nc1ccc(S(C)(=O)=O)cc1 | -3.37% |

| Structure (SMILES) | inhibition |
| --- | --- |
| O=C(/C=C/Sc1ncn[nH]1)c1ccc(Cl)cc1 | 73.5% (active) |
| Cc1cccc(OCC(=O)Nc2ccc(NC(=O)c3ccco3)c(C)c2)c1 | -8.94% |
| COc1ccc(S(=O)(=O)N(C)C[C@H]2Oc3c(NC(=O)Nc4ccc5c(c4)OCO5)cccc3C(=O)N([C@H](C)CO)C[C@@H]2C)cc1 | 1.19% |
| O=C(ON=C1CCN(S(=O)(=O)c2ccccc2)CC1)c1ccc(Cl)cc1 | 48% (active) |
| Cc1cc(-c2nnc(SCC(=O)Nc3ccc(S(N)(=O)=O)cc3)n2N)n[nH]1 | -1.79% |
| O=C(Nc1ccccc1Cl)/C(Cl)=C(\Cl)S(=O)c1ccccc1 (centres undefined) | 86.7% (active) |
| COc1ccc2c(c1OC)C(=O)N(c1ccc(O)cc1)C2 | -21.6% |
| COc1ccc(N2CCN(C(=O)CCSCc3ccccc3F)CC2)cc1 | 27.5% |
| O=C1c2ccccc2C(=O)c2c1cccc2N1CCN(Cc2ccccc2)CC1 | 41.3% (active) |
| Cc1cc(N2CCCC2)ccc1NC(=O)COc1ccc(Cl)cc1 | 4.1% |
| O=C(NCc1cccnc1)c1cn(-c2ccccc2)nc1-c1cccs1 | 2.96% |
| Cc1cc(CNC(=O)c2cccc([N+](=O)[O-])c2)c2ccccc2n1 | 8.64% |
| COc1ccc(CNC(=O)CCn2cccc2)cc1 | -5.68% |
| O=C(Nc1nnc(SCc2c(Cl)cccc2Cl)s1)C1CCCO1 (centres undefined) | 43% (active) |
| COc1ccccc1Oc1ccc(N2CC(C(=O)OCC(=O)c3ccc(F)cc3)CC2=O)cc1 (centres undefined) | 19.9% |
| c1ccc(COc2ccccc2CNCc2cccnc2)cc1 | -6.88% |
| CC1=C(C(N)=O)C(c2ccc3c(c2)OCO3)n2nc(-c3cccc(C)c3)nc2N1 (centres undefined) | 2.9% |
| N/C(=N/O)c1cccn1Cc1ccccc1[N+](=O)[O-] | -10.5% |
| COC(=O)c1ccc(Oc2nc(Nc3ccc(F)cc3)nc(N3CCCC3)n2)cc1 | -20.4% |
| Cc1cccc(NC(=S)NCc2ccc3[nH]c4c(c3c2)CCCC4)c1 | 42.9% (active) |
| O=C(c1cc(COc2cccc(C(F)(F)F)c2)on1)N1CCSCC1 | 19.8% |
| Cc1ccc(N(CC(O)CN2CCCC2)S(=O)(=O)c2ccccc2)cc1 (centres undefined) | -2.21% |
| O=C(CN1CCN(C(=O)C2CCCO2)CC1)Nc1c(Cl)cccc1Cl (centres undefined) | -3.56% |
| CCc1ccc(-n2c(=S)sc3c(=O)n(-c4ccccc4OC)c(=S)[nH]c32)cc1 | -1.05% |

| Structure (SMILES) | inhibition |
| --- | --- |
| CCN(CC)C(=O)COc1coc(CN2CCN(Cc3ccccc3)CC2)cc1=O | 16.8% |
| CCN(c1ccccc1)S(=O)(=O)c1ccc(N)cc1 | 8.8% |
| O=C(NCc1ccco1)c1ccc(Cn2c(=O)c3sccc3n(Cc3ccc(F)cc3)c2=O)cc1 | 2.56% |
| O=C(/C=C/Nc1ccccc1)c1cnc(-c2ccccc2)s1 | 3.58% |
| Cc1cccc(NC(=O)c2ccc([N+](=O)[O-])o2)c1 | 60.3% (active) |
| COc1ccc(S(=O)(=O)N(CC(=O)N/N=C/c2ccc(C(=O)O)cc2)Cc2ccccc2)cc1OC | -21.2% |
| Cn1c(-c2sccc2OCc2cccc(C(F)(F)F)c2)n[nH]c1=S | 42.2% (active) |
| CCCCn1c(=O)c(CCC(=O)OCC(=O)Nc2ccc(C)c(Cl)c2)nc2ccccc21 | -6.83% |
| COc1ccc(C(=O)ON=C2c3ccccc3-c3ccccc32)cc1OC | 18% |
| O/N=C(\c1ccc2c(c1)OCCO2)C1CCCCC1 | 3.12% |
| N/C(=N\OC(=O)CCCC(=O)O)c1ncc(C(F)(F)F)cc1Cl | -12.6% |
| COc1ccc(CNC(=O)c2ccc3oc(C(C)C)nc3c2)cc1 | 2.31% |
| CC(C)c1ccc(S(=O)(=O)N2CCN(C(C)C(=O)NC3CCCC3)CC2)cc1 (centres undefined) | -30.5% |
| Cc1ccc(-c2cn3cc(C)ccc3n2)cc1 | 65% (active) |
| CC1CC(=O)Nc2ccccc2N1S(=O)(=O)c1cccs1 (centres undefined) | 5.91% |
| O=C1c2ccccc2C(=O)N1CC1c2ccccc2CCN1S(=O)(=O)c1ccccc1 (centres undefined) | 40.3% (active) |
| CC1CCN(C(=S)c2cccc([N+](=O)[O-])c2)CC1 | 1.4% |
| COc1cccc(N(C(=O)c2ccn[nH]2)C2(C(=O)Nc3c(C)cccc3C)CCCCC2)c1 | 17.6% |
| CC(C)(C)C(=O)/C(C#N)=C/c1ccc(O)cc1 | -0.948% |
| CC(=O)c1ccc(NC(=S)NC(=O)CC(C)C)cc1 | 28.8% |
| COc1ccc(OCC(=O)OCCN(C)C)cc1 | 6.08% |
| CN(C)CCc1c[nH]c2ccc(Cn3cncn3)cc12 | 5.24% |
